Measured values as given in PMC4336329 (PLoS ONE, 2015).
The whole screen tested about 310,000 compounds, of which about 14,000 (4.5%) showed an effect of 50% or more. The effect is printed as a negative number. What follows is part of a selection rich in strong results, with near analogues and random picks from the rest.

Biological target: human ether-à-go-go-related gene (hERG) potassium channel (human, UniProt Q12809)
Assay: primary screen, population patch clamp on CHO cells stably expressing hERG; higher = less effect of the substance
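Further: peak tail current of the secondary pulse compared with the same well before compound.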

human ether-à-go-go-related gene (hERG) potassium channel, sequence (Q12809 whole entry, looked up): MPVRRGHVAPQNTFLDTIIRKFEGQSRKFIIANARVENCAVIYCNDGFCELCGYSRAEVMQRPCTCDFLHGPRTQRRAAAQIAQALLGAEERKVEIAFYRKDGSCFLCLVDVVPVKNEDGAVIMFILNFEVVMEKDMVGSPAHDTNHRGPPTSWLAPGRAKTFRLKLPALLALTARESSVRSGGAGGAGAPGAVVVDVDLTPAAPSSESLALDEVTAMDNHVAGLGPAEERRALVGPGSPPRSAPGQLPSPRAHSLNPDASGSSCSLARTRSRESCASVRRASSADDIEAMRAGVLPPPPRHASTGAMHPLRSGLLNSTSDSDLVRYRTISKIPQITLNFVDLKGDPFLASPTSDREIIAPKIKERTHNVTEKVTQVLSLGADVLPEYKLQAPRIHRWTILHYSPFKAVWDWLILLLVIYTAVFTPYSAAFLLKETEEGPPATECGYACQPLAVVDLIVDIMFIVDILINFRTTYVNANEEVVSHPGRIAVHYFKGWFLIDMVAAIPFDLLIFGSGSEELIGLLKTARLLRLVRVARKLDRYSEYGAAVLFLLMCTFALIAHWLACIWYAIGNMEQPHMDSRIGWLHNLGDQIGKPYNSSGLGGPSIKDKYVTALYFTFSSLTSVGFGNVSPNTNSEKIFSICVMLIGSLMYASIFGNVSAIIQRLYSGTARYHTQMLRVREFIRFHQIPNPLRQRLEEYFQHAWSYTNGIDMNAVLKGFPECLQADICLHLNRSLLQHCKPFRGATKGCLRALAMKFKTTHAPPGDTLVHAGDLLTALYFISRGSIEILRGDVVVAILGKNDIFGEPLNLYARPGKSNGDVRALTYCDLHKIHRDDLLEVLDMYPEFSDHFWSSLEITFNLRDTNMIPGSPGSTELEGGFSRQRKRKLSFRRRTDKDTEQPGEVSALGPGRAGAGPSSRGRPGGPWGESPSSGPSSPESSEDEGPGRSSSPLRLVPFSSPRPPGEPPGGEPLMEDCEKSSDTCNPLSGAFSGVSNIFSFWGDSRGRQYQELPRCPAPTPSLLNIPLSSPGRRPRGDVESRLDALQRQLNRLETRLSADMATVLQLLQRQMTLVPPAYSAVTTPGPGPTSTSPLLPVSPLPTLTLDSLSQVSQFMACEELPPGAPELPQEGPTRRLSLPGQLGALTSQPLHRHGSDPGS

Structure (SMILES)	hERG current change (%, negative = inhibition) at 10uM
CCSc1ncnc2c(C#N)c3n(c12)CCCCC3	-23.8%
O=S(=O)(c1cccc(C(F)(F)F)c1)N1CCC(CO)(CCCc2ccccc2)CC1	-6.59%
CCN1CCN(c2ccc(S(=O)(=O)N3CCOCC3)cc2NC(=O)c2ccc(Cl)s2)CC1	-57.1%
CCN1C(=O)/C(=C2\C=Cc3cc(C)ccc3N2CC)OC1=S	0.13%
Cc1cc(S(=O)(=O)N2CCc3ccccc3C2)ccc1F	7.2%
Nc1cccc(C(=O)Nc2ccco2)c1	-2.33%
O=C(Nc1cccc2ccccc12)/C(=C/c1cccc([N+](=O)[O-])c1)NC(=O)c1cccs1	-67.7%
CC(NC(=O)C(C)(C)C)C(c1cccs1)N1CCN(Cc2ccccc2)CC1 (stereo not shown)	-14.3%
COc1cc(OC)c(C(=O)Nc2ccncc2)cc1OC	7.83%
COc1ccc(NC(=O)CN2CCN(CC(=O)Nc3ccccc3Cl)CC2)c(OC)c1	-78%
Cc1nn(-c2ccc(F)cc2)c(Cl)c1/C=C/C(=O)OCC(=O)Nc1ccc(F)cc1F	15.5%
COc1cccc(NC(=O)C2CCC2)c1	8.83%
COc1ccc(/C(O)=C/C(=O)C(=O)Nc2c(C)n(C)n(-c3ccccc3)c2=O)cc1	8.01%
Cc1nn(Cc2c(F)c(F)c(F)c(F)c2F)c(C)c1NC(=O)c1cccc(COc2ccccc2Cl)c1	-3.4%
CN1C(C(=O)NCc2ccco2)CC2Cn3c(nc4cc5ccccc5cc43)C21 (stereo not shown)	-38.6%
O=C(c1ccc(F)cc1)N1CCN(c2ccc([N+](=O)[O-])c(N3CCCCC3)c2)CC1	-15.3%
C=CCn1c(N)c(C(=O)NCc2cccnc2)sc1=S	-35.1%
CCN(CC(=O)Nc1ccccc1SC)Cc1nc2ccccc2c(=O)[nH]1	-23.9%
O=C(Oc1cccc(C(=S)N2CCOCC2)c1)c1ccc([N+](=O)[O-])cc1[N+](=O)[O-]	-14.4%
CCCCN(CCCC)CCNC(=O)CN1C(=O)COc2ccc(S(=O)(=O)N3CCC(C)CC3)cc21	-66.5%
Cc1cc(-c2nn(-c3ccccc3F)cc2CN2CCN(c3ccccn3)CC2)c(C)s1	18.6%
Cc1ccc(Cl)cc1NC(=O)c1cc(NC(=O)C2CCCCC2C(=O)O)ccc1N1CCOCC1 (stereo not shown)	-6.57%
COc1ccc(C(=O)NC2CC2)cc1OC1CCN(Cc2ccc(F)cc2Cl)CC1	-70.9%
Cc1nn(C(C)c2n[nH]c(=S)n2-c2ccc(F)cc2)c(C)c1[N+](=O)[O-] (stereo not shown)	13.3%
Brc1ccc(CNCc2cccs2)cc1	-55.1%
O=C(CCSc1ccc(F)cc1)Nc1ccc(-n2cnnn2)cc1	-26.4%
Cc1oc(-c2cccc3ccccc23)nc1CN1CCC[C@H]1CO	-12.2%
O=C(CSc1nc(O)cc(=O)[nH]1)C1CC1	7.82%

Structure (SMILES)	hERG current change (%, negative = inhibition) at 10uM
Cl.OC(COCc1ccc2c(c1)OCO2)CN1CCC(Cc2ccccc2)CC1 (stereo not shown)	-87.6%
CCc1noc(C)c1C(=O)NC1CCCc2c1cnn2-c1ccc(C(C)(C)C)cc1 (stereo not shown)	10.2%
Cc1c(NC(=O)CN2CCC(C(N)=O)CC2)cccc1[N+](=O)[O-]	26.4%
CN(c1ccccc1)S(=O)(=O)c1ccc(Cl)c(C(=O)NCCc2c[nH]c3ccccc23)c1	-15.8%
Cc1nc2nc(SCc3ccc([N+](=O)[O-])cc3)[nH]c2cc1Br	1.02%
CCCCc1cc(=O)oc2cc(OC(C)C(=O)NCc3ccccn3)c(Cl)cc12 (stereo not shown)	-13.6%
FC(F)(F)c1ccccc1CN1CCN(C2CCCCCC2)CC1.O=C(O)C(=O)O	-49.3%
Cc1sc2ncnc(N3CCC(C(=O)N(C)CC(=O)Nc4ccc(Cl)c(C(F)(F)F)c4)CC3)c2c1C	3.47%
Cn1c(-c2ccc(F)cc2)cnc1NCc1ccccc1F.O=C(O)C(=O)O	-27.3%
O=C1C(CSCc2ccccc2)NC(=S)N1c1ccccc1 (stereo not shown)	16%
CC(C)CCN1CCN(Cc2nc3ccccc3s2)CC1CCO (stereo not shown)	-41.4%
Cc1ccc(C(=O)NCc2n[nH]c(=S)n2-c2ccccc2)cc1[N+](=O)[O-]	7.76%
CCCCCCC(=O)N/N=C/c1ccc(Br)cc1	1.25%
CCOC(=O)c1ccc(-n2c(CN3CCOCC3)nc3ccc([N+](=O)[O-])cc3c2=O)cc1	1.65%
COc1cc(C(=O)NC2CC(C)(C)Cc3c2cnn3-c2ccccc2)cc(OC)c1OC (stereo not shown)	8.92%
Cc1ccc(/C=N/N2CCN(C3c4ccccc4-c4ccccc43)CC2)s1	0.486%
Cc1ccccc1OCCN1CCCC1	7.01%
Oc1ccc(-c2[nH]ncc2-c2cccc3cccnc23)c(O)c1	32.1%
Cc1c(C)n(CCCN(C)C)c2ncnc(NCc3ccccc3)c12	-13.9%
COc1ccc(C(=O)C2CCN(C(=S)NCC3CCCO3)CC2)cc1 (stereo not shown)	-7.23%
O=C1CNC(=O)N1	13.6%
CCOc1ccc(NC(=O)C2CCC(C)(C(=O)O)C2(C)C)cc1 (stereo not shown)	6.49%
Cc1cc(-c2ccc(C)c(S(=O)(=O)NCC3CCN(Cc4cccc(F)c4)CC3)c2)on1	-39.1%
O=C(O)/C=C\C(=O)O.c1ccc(C(OCCN2CCN(c3ncccn3)CC2)c2ccccc2)cc1	-65.9%
CCS(=O)(=O)N1CCN(c2ccnc3cc(Cl)ccc23)CC1	-73.2%
N/C(=N\OC(=O)CCC1CCCC1)c1cccc([N+](=O)[O-])c1	-70.4%
O=S(=O)(Nc1nc2ccccc2s1)c1ccc(Br)s1	-5.3%
